Data taken from the supplement of paper PMC13094657.
± gives the standard deviation of the averaged measurements.

Assays:
[1] = tested on: MDA-MB-231; assay: cell viability relative to vehicle unstimulated control (fraction); higher = more viable cells; conditions: pre-treatment time: 18 h then 24 h IFNg/TNF
[2] = tested on: MDA-MB-231; assay: kynurenine production, fold change vs DMSO IFNg/TNF control; higher = more kynurenine produced (less inhibition); conditions: pre-treatment time: 18 h then 24 h IFNg/TNF
How it was run: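 In 96-well plates, MDA-MB-231 cells (7 × 10^4/well) were given 24 h to settle, pre-treated for 18 h with each natural product in 0.1% DMSO, and stimulated for 24 h with IFNγ (1 U/ml) and TNF (6.25 ng/ml) at 37°C. Supernatants were processed with trichloroacetic acid and p-dimethylaminobenzaldehyde and read at 492 nm against 0–100 μM standards. In the first screening round, kynurenine production, as fold change over same-plate cytokine-stimulated vehicle wells, was averaged over duplicate plates.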
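Throughout, for cell viability relative to vehicle unstimulated control: viability of the cells left after supernatant collection, read with Deep Blue dye added for 4 h, as absorbance at 570 nm minus 600 nm.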

SMILES | cell viability [1] | kynurenine production [2]
C/C=C(/C)C(=O)O[C@H]1[C@H](OC(C)=O)[C@@]2(CO)C(CC1(C)C)C1=CCC3[C@@]4(C)CCC(O[C@@H]5O[C@H](C(=O)O)[C@@H](O[C@@H]6O[C@H](CO)[C@@H](O)[C@H](O)[C@H]6O)[C@H](O)[C@H]5O[C@@H]5O[C@H](CO)[C@@H](O)[C@H](O)[C@H]5O)[C@](C)(CO)C4CC[C@@]3(C)[C@]1(C)C[C@H]2O.C/C=C(\C)C(=O)O[C@H]1[C@H](OC(C)=O)[C@@]2(CO)C(CC1(C)C)C1=CCC3[C@@]4(C)CCC(O[C@@H]5O[C@H](C(=O)O)[C@@H](O[C@@H]6O[C@H](CO)[C@@H](O)[C@H](O)[C@H]6O)[C@H](O)[C@H]5O[C@@H]5O[C@H](CO)[C@@H](O)[C@H](O)[C@H]5O)[C@](C)(CO)C4CC[C@@]3(C)[C@]1(C)C[C@H]2O (stereo not given in full) [Escin] (compound dose: 10 uM) | 0.911 ± 0.11 | 1.14 ± 0.1
C=C1CC[C@H]2C(=C)CC[C@H]3C(=C)C(=O)O[C@@H]3[C@@H]12 [Dehydrocostus Lactone] (compound dose: 10 uM) | 0.933 ± 0.08 | 0.398 ± 0.079
C[C@@H]1O[C@@H](O[C@H]2[C@H](O[C@H]3CC[C@@]4(C)[C@@H](CC[C@]5(C)[C@@H]4CC=C4[C@@H]6CC(C)(C)CC[C@]6(C(=O)O[C@@H]6O[C@H](CO[C@@H]7O[C@H](CO)[C@@H](O[C@@H]8O[C@@H](C)[C@H](O)[C@@H](O)[C@H]8O)[C@H](O)[C@H]7O)[C@@H](O)[C@H](O)[C@H]6O)CC[C@]45C)[C@]3(C)CO)OC[C@H](O)[C@@H]2O)[C@H](O)[C@H](O)[C@H]1O [Hederacoside C] (compound dose: 10 uM) | 1.05 ± 0.024 | 1.25 ± 0.18
COc1cc(C(C)=O)cc(OC)c1O [Acetosyringone] (compound dose: 10 uM) | 1.05 ± 0.032 | 0.885 ± 0.087
CC(=O)OC(CC(C)C1=C2C[C@H](O)C3[C@@]4(C)CCC(=O)C(C)(C)C4CC[C@]3(C)[C@@]2(C)CC1)C1OC1(C)C (stereo not given in full) [Alisol B 23-acetate] (compound dose: 10 uM) | 1.05 ± 0.034 | 1.27 ± 0.24
C/C=C(/C)C(=O)O[C@H]1C(C)=C[C@]23C(=O)[C@@H](C=C4COC(C)(C)O[C@H]4[C@]12O)[C@H]1[C@@H](C[C@H]3C)C1(C)C [Ingenol-5,20-acetonide-3-O-angelate] (compound dose: 10 uM) | 0.971 ± 0.025 | 0.918 ± 0.23
CC(C)=CCC/C(C)=C/CC/C(C)=C/CO [Farnesol] (compound dose: 10 uM) | 0.994 ± 0.062 | 0.939 ± 0.2
CC(=O)O[C@@H]1C[C@H](O)[C@@]23CO[C@@H](O)[C@]1(C)[C@@H]2C[C@@H](O)[C@]1(C)[C@@H]3C(=O)[C@H](OC(C)=O)[C@@]2(C)[C@H](c3ccoc3)C[C@H]3O[C@]321 [Toosendanin] (compound dose: 10 uM) | 0.858 ± 0.056 | 0.206 ± 0.03
C=C(C)[C@@H]1CC[C@]2(C(=O)O)CC[C@]3(C)[C@H](CC[C@@H]4[C@@]5(C)CC[C@H](O)C(C)(C)[C@@H]5CC[C@]43C)[C@@H]12 [Betulinic acid] (compound dose: 10 uM) | 0.993 ± 0.044 | 0.949 ± 0.051
C=C[C@]1(C)CC[C@@H](C(=C)C)C[C@H]1C(=C)C [β-Elemene] (compound dose: 10 uM) | 0.939 ± 0.071 | 0.8 ± 0.11
